Screening data as filed in PubChem BioAssay.
Most compounds without a hit are left out; they make up all but 4.8% or so of the library.
ssDAF12 agonist – S. stercoralis DAF-12 nuclear receptor activators, primary screen, cell-based, luminescence, HEK293, GRIP1 co-expression, lit1-tk-luc | Nuclear hormone receptor DAF-12 (Strongyloides stercoralis) | HEK293 ssDAF-12/GRIP1 lit1-tk-luc reporter; % of 3 µM dafachronic acid response | activation, % at 6.8 µM | 370,000 compounds, 1% hits;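 active = activation above the mean over all tested compounds plus 3 SD, cut at about 0.9% in these data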;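 note: 0% = DMSO-only wells and 100% = 3 µM delta7-dafachronic acid wells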
hgDAF-12 ag – H. glycines DAF-12 receptor agonists, primary screen, cell-based, luminescence, HEK293, GAL4 fusion, UAS-luciferase; Nuclear hormone receptor DAF-12 (Heterodera glycines), GAL4 fusion; HEK293 GAL4-hgDAF12 UAS-luciferase reporter, agonist luminescence; normalized to butyrate control; activation, % at 6.8 µM; 370,000 compounds, 1.8% hits;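 active = activation above a cutoff set at the mean of all screened compounds plus 3 SD, cut at about 10% in these data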;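 note: 0% = DMSO wells and 100% = sodium butyrate wells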
DAX1 inh-1 – DAX1 (NR0B1) inhibitors, primary screen, cell-based, HEK293, Gal4-DAX1, luciferase luminescence; HEK293 Gal4-DAX1 luciferase reporter; inhibition, % at 6.75 µM; 340,000 compounds, 0.99% hits; AID 504766, 2011;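 active = inhibition above the mean over all tested compounds plus 3 SD, cut at about 4.2% in these data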;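 note: 0% = DAX1-transfected cells with DMSO and 100% = empty-vector control cells with DMSO; inhibition shows as a rise in luminescence from relieved DAX1 repression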
Target sequence (P51843 207-470 limits assumed): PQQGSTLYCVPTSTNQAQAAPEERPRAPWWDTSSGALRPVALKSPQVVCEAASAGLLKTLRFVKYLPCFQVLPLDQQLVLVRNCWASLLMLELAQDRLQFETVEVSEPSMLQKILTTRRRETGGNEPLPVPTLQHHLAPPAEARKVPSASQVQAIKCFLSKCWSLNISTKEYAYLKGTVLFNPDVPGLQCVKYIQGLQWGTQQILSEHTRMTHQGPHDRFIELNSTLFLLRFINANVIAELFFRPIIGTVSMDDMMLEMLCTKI
DAX1 inh-2 – DAX1 (NR0B1) inhibitors on StAR promoter, primary screen, cell-based, luminescence, SF-1 (NR5A1), full-length DAX-1; 370,000 compounds, 1.1% hits; HEK293T StAR-luciferase reporter, SF-1/DAX-1 repression relief; inhibition, % at 6.8 µM;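 active = inhibition above the mean over all tested compounds plus 3 SD, cut at about 3.6% in these data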;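 note: 0% = DAX-1 cells with DMSO and 100% = cells lacking DAX-1 with DMSO; higher inhibition means more luminescence from relief of DAX-1 repression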
SMARCA2 activ – SMARCA2 (BRM) function activators, primary screen, cell-based, luminescence, high throughput | MG213 cells, MMTV-luciferase reporter, dexamethasone, overnight | activation, % at 9.1 µM | 370,000 compounds, 1% hits; in the data active = activation above about 7.8%;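 note: 0% = vehicle wells and 100% = reference activator wells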
hcDAF-12 act – H. contortus DAF-12 nuclear receptor activators, primary screen, cell-based, luminescence, HEK293, lit1-tk-luc reporter; HEK293 hcDAF-12 lit1-tk-luc reporter; 0% DMSO, 100% Δ7-dafachronic acid; activation, % at 6.8 µM; 370,000 compounds, 1.4% hits;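 active = activation above the mean of all tested compounds plus 3 SD, cut at about 5.5% in these data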;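 note: 100% = response to 3 µM Δ7-dafachronic acid high control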
Active calls of the source: *; · = not tested or not shown.

SMILES	ssDAF12 agonist	hgDAF-12 ag	DAX1 inh-1	DAX1 inh-2	SMARCA2 activ	hcDAF-12 act
CCOC(=O)N1CCC(Nc2nc3ccccc3nc2NS(=O)(=O)c2ccc(Cl)cc2)CC1	0	9	2	2	5	8.2*
Cc1cccnc1NC(=O)C1COc2ccccc2O1 (centres undefined)	1.4*	3	-1	1	-3	1
COc1ccc(OC)c(NC(=O)c2[nH]c(C)c(C(C)=O)c2C)c1	-1	2	1	1	4	5.8*
COc1ccc(C(=O)Nc2ccc(CN3CCS(=O)(=O)CC3)cc2)cc1	-2	-1	4.4*	1	-1	0
COC(=O)c1ccc(CNC(=O)c2cc(COc3cncc(Cl)c3)on2)cc1	-1	0	0	1	1	-3
CCOC(=O)C1=C(C)NC(=O)C(C(N)=O)C12CCCC2 (centres undefined)	-1	-3	5.1*	1	-1	0
O=C(Nc1nnc(-c2ccccc2F)s1)c1cccnc1	-1	1	5.1*	1	2	0
COC(=O)c1cscc1NC(C)=O	-1	3	0	0	2	-1
Cc1[nH]c2ccc(-c3nnc(SCC(=O)c4ccc(F)cc4)o3)cc2c1C	-2	1	-1	1	12*	-1
COC(=O)C/C(C)=N/Nc1ccc(S(=O)(=O)N2CCCC2)cc1[N+](=O)[O-]	-1	-4	4.5*	0	-4	-2
Cc1cccc([C@H]2[C@@H]3C=CCC[C@@H]3C(=O)N2Cc2ccccc2)c1	-2	1	-1	3.8*	0	0
CCOc1ccc(S(=O)(=O)N(CC(=O)O)c2ccc(C)cc2)cc1	-2	0	0	0	3	0
CCOc1ccccc1C1C2C(=O)N(c3ccccc3)C(=O)C2ON1c1ccccc1 (centres undefined)	-1	0	0	0	0	-1
Cc1ccc(NC(=S)NNC(=O)c2cccc([N+](=O)[O-])c2)cc1Cl	-1	1	2	1	0	1
Clc1ccc(/C=N/NC(=Nc2ccccc2)c2ccccn2)c(Cl)c1	0	12*	3	3	4	6
Cc1ccnc(NS(=O)(=O)c2ccc(NC(=O)C3COc4ccccc4O3)cc2)n1 (centres undefined)	-1	-2	0	1	0	0
CCN(CC(=O)NCc1ccc(F)cc1)CC(=O)Nc1ccc(Br)cc1F	-1	1	1	-1	-1	-1
Cc1nccn1CCCNC(=O)c1nc(Cn2cc([N+](=O)[O-])cn2)no1	-1	2	0	0	-4	-1
Nc1ccc2c(c1)sc1ccccc12	-1	11*	1	2	5	3
CC(C)N(C(=O)[C@H]1C[C@H](CC(=O)NCc2ccco2)C(=O)N2CCc3c([nH]c4cc(CCC(=O)N(C)C)ccc34)[C@]12C)C(C)C	-1	7	1	2	7.9*	1
CCCS(=O)(=O)N1CCCC(C(=O)NCCN2CCOCC2)C1 (centres undefined)	-1	0	1	0	0	1
COc1cccc(OCC(=O)NNC(=O)c2ccc(-c3ccccc3)cc2)c1	-1	-2	0	-1	-3	-2
COCCCN1C(=O)C(CC(=O)NCc2cccs2)CC(C(=O)N(C(C)C)C(C)C)=C1C (centres undefined)	-1	0	·	0	-2	-1
O=C(Nc1ccccc1C(=O)Nc1ccccn1)c1ccc([N+](=O)[O-])cc1	-1	-4	0	-1	0	-1
CC1(C)CC(=O)c2sc(N3CCCCC3)nc2C1	0	4	3	1	4	1
SMILES	ssDAF12 agonist	hgDAF-12 ag	DAX1 inh-1	DAX1 inh-2	SMARCA2 activ	hcDAF-12 act
COc1cc(C2c3c(-c4ccccc4O)n[nH]c3C(=O)N2Cc2ccco2)cc(OC)c1OC (centres undefined)	-1	-1	0	-1	2	-2
Cc1cc(NS(=O)(=O)c2ccc(NS(=O)(=O)c3ccc(Br)cc3)cc2)no1	0	0	0	0	-1	-1
CCn1c(C(O)c2ccccc2)nc2ccccc21 (centres undefined)	-1	1	2	-1	-3	-1
O=C(CN1CCC(C(=O)O)CC1)Nc1ccccc1Oc1ccccc1	-1	0	·	0	-3	-1
N#CC1=C(O)C(c2ccccc2)n2c1nc(=O)c1ccccc12 (centres undefined)	-1	2	7.3*	1	1	1
CCOc1ccc(CCNC(=O)COC(=O)c2cc([N+](=O)[O-])ccc2N2CCOCC2)cc1OCC	-1	0	-1	-6	0	-2
Cc1ccc(Cl)cc1NC(=O)CCC(=O)O	-2	4	5.0*	0	-1	-1
O=C(Nc1ccnn1C1CCN(Cc2c[nH]c3ccccc23)CC1)c1ccccc1	-1	3	1	2	2	6.2*
O=C(COc1ccccc1Cl)Nc1cc(Cl)ccc1O	1.6*	6	4.9*	1	5	5.7*
Cc1csc(N(C(=O)c2ccccc2F)c2ccccc2)n1	-1	-3	-1	0	-3	-2
Cc1cccc([C@@H]2[C@@H]3C(=O)N(Cc4ccccc4)C(=O)[C@@H]3[C@]3(C)C(=O)N(c4cccc(F)c4)C(=O)N23)c1	-1	0	2	0	2	0
CN(C)c1ccc2c(c1)C(=NO)c1ccccc1-2	·	·	4.4*	·	·	·
CC(=O)c1ccc(NC(=O)CCS(=O)(=O)c2ccc3c(c2)n(C)c(=O)c(=O)n3C)cc1	·	·	4.8*	·	·	·
COc1ccc2nc(N)sc2c1	-1	5	1	0	-3	3
CC(C)C(=O)Nc1ccc(Nc2ccccc2)cc1	-1	9	-1	0	1	-2
O=C(O)CNC(=S)N(Cc1ccc(F)cc1)C1CCCCC1	0	6	0	0	-1	1
O=C(Nc1nc2ccccc2[nH]1)c1ccc(Cl)cc1	0	10	-3	1	4	5.8*
CC1(C)CC(=O)C(C#N)=C(NCCCO)C1	-1	-3	0	1	0	-1
CC(C)Oc1cccc(C(=O)NC(=S)Nc2ccccc2)c1	0	12*	3	2	2	2
